Screening data deposited in PubChem BioAssay by National Center for Advancing Translational Sciences (NCATS).
LMNA splice mod = LMNA splicing modulation; HeLa LMNA splicing GFP/RFP minigene ratio, 48 h; Potency, µM (titrated, usually from 46.1 µM), for inactives: at the top dose ratio change, negative = inhibition, most hits filed as inhibitors; hit rate 0.01% among 200,000; AID 1487; active = well fitted inhibition curve with a large enough effect in the signal ratio, with a control signal flat, not every such curve was filed as active; inconclusive = small, poorly fitted or top-dose-only effect, or effect the other way, or a change in a side signal; the % refers to the signal ratio; note: % is set by controls: 0 for no effect and ±100 for the full control effect
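Read-out is the ratio of GFP to DsRed2 object intensity, acquired by 488 nm laser-scanning cytometry on HeLa lamin A-EGFP minigene reporter cells. Compound incubation 48 hrs at 37 °C in Opti-MEM with 2% FBS; DMSO 0.5% final.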
HPGD inh = inhibitors of human 15-hydroxyprostaglandin dehydrogenase (HPGD) | P15428 | purified HPGD, NADH fluorescence kinetic, PGE2 substrate | Potency, µM, inactives show at the top dose activity change, negative = inhibition, actives largely listed as inhibitors | hit rate 4.3% among 150,000; active = well fitted inhibition curve with a large enough effect, not every such curve was filed as active; inconclusive = small, poorly fitted or top-dose-only effect, or another doubt; inactive = no such curve, though single readings can be large or run the other way; note: % is set by controls: 0 for no effect and ±100 for the full control effect
Target sequence (P15428 whole entry, looked up): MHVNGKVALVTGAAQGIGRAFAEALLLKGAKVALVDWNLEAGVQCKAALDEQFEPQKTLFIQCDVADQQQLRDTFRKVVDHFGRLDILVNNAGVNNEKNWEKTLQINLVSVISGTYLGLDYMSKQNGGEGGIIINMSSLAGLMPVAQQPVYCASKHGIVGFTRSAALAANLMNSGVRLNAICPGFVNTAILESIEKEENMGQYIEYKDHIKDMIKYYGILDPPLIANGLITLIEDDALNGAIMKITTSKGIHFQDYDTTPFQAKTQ
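20 nM HPGD preincubated 15 min at room temperature with compound in 50 mM Tris-HCl pH 8, 0.01% Tween 20. Started with 1 mM NAD+ and 30 uM prostaglandin E2; NADH fluorescence (360/450 nm) read 5 times over 30-s intervals, last minus first.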
ALDH1A1 block = blocks purified human ALDH1A1 activity. hit rate 7.3% among 220,000. Purified ALDH1A1, NADH fluorescence, propionaldehyde substrate. Potency, µM (doses to about 75.3 µM), inactives show top-dose activity, negative = inhibition, most hits filed as inhibitors. AID 1030. P00352; active = well fitted inhibition curve with a large enough effect, not every such curve was filed as active; inconclusive = small, poorly fitted or top-dose-only effect, or another doubt; inactive = no such curve, though single readings can be large or run the other way;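 note: plate controls were no enzyme wells and a reference inhibitor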
Target sequence (P00352 whole entry, looked up): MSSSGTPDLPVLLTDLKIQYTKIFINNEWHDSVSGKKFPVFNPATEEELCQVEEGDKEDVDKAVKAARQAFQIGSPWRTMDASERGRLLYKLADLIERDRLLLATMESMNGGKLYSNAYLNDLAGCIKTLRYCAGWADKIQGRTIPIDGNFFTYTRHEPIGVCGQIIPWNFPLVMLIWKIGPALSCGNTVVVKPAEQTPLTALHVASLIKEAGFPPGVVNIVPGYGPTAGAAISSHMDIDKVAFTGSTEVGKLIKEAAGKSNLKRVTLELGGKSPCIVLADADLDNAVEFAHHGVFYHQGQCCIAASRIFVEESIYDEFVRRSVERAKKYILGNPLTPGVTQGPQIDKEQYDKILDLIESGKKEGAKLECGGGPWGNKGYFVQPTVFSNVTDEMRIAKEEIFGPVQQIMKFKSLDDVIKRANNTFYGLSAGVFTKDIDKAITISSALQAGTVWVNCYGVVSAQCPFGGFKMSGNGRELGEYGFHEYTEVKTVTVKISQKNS
HTT cytoprotect = cytoprotection in Huntington HTT-Q103 PC12 cell model; hit rate 0.14% among 230,000; Potency, µM (doses to about 56.4 µM), for the others: cytoprotection (ATP increase), usual class: activators; PC12 HTT-Q103 induced, cytoprotection, ATP luminescence, 40 h; note: % of control where 0% means no effect; nearly all actives have a fitted effect of over 45% in size
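Cells were plated at 1500 per well in phenol red-free DMEM with 5% equine and 5% calf serum. Tebufenozide (100 nM final) and compounds were added, then ATPlite reagent, and luminescence was read.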
HTT aggregate = reduces HttQ103-GFP aggregates in PC12 cells; PC12 HttQ103-GFP aggregates, Acumen cytometry, 40 h; Potency, µM (highest dose often 46.1 µM), for inactives: at the highest dose activity change, negative = inhibition, actives largely listed as inhibitors; hit rate 1.1% among 220,000; AID 1688; note: % is set by controls: 0 for no effect and ±100 for the full control effect; nearly all actives have a fitted effect of over 60% in size
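PC12 cells with ecdysone-inducible HTT exon1 Q103-GFP, induced by 100 nM tebufenozide, given compounds in a concentration series. GFP aggregates (1–25 um, 6 SD above background) counted in lysates by laser-scanning cytometry, 488 nm excitation.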
An asterisk follows results filed as active; ? = inconclusive; · = no result given; ! = not active in a repeat; [ ] = another dose, or the depositor's remark. Hits are enriched below; roughly 8.8% of the tested compounds scored in any of these assays. Unless noted, calls come from the whole dose curve; as a rule, active = well fitted curve in the direction sought with a large enough effect; inconclusive = small, poorly fitted or top-dose-only effect, or another doubt; inactive = no such curve, though single readings can be large; an effect the other way counts as inactive or inconclusive. Potency is the fitted concentration of half-maximal effect.

SMILES	LMNA splice mod	HPGD inh	ALDH1A1 block	HTT cytoprotect	HTT aggregate
CN=C(NC)SC1CC(=O)N(c2ccccc2)C1=O (configuration not stated)	4.4%	4.0%	9.7%	-7.1%	-4.7%
CCOc1ccc(C(=O)CSc2nnc3cc(C)c4ccccc4n23)cc1	27.1%[46 µM]	·	·	·	·
O=C(NCc1cccs1)c1cnc(Cl)c(Cl)c1	-19.7%[46 µM]	·	?	11.9%[10 µM]	2.7%
CCCc1cc(=O)[nH]c(SCc2ccccc2)n1	3.3%	15.8µM*	?	-1.0%	-17.9%
O=C(O)/C=C\C(=O)Nc1ccc(Oc2ccccc2)cc1	7.0%	-17.9%	11.2µM*	-20.9%	-10.7%
CCC(=O)N1CCc2cc(Br)cc(S(=O)(=O)N3CCC(C(=O)Nc4ccc(OC)cc4)CC3)c21	0.7%[46 µM]	·	·	·	·
COc1ccc(NC(C)c2cc(Cl)ccc2O)cc1 (configuration not stated)	15.3%	?	22.4µM*	-1.6%[0.074 µM]	0.4%
COc1ccc(N2C(=O)CC(n3c(CCCCO)nc4ccccc43)C2=O)cc1 (configuration not stated)	-4.6%	-18.0%	3.55µM*	10.1%[0.074 µM]	-1.4%
CCOC(=O)Cc1nnc2c(Nc3ccc(Cl)cc3)nc3nonc3n12	-23.9%	-1.3%	-10.0%	7.5%[10 µM]	17.8µM*
N#Cc1cccc(-c2nccc(-n3ccnc3)n2)c1	0.1%	·	?	?	·
CCOc1ccccc1NC(=S)NCc1ccco1	-3.1%	-19.5%	28.2µM*	23.8%[10 µM]	29.7%
C=CCC1(O)CCOc2ccccc21 (configuration not stated)	·	-5.6%	3.0%	-22.3%	·
Cc1ccc(S(=O)(=O)N/N=C/c2cc(Br)ccc2O)cc1	·	·	?	21.6%[10 µM]	34.1%[9.22 µM]
CC(=O)NC(c1cccs1)c1cc([N+](=O)[O-])c2cccnc2c1O (configuration not stated)	?	-20.2%	-6.8%	-56.4%[10 µM]	3.16µM*
Cc1ccc(OCC(=O)NCc2cccs2)cc1	-4.5%	22.4µM*	-6.0%	-2.9%	6.3%
Cc1ccc(S(=O)(=O)NC(CC(=O)NCc2ccco2)c2ccco2)cc1 (configuration not stated)	-5.2%	-12.7%	25.1µM*	4.6%[10 µM]	10.7%
O=C(CCc1nc(-c2ccc(Cl)cc2)no1)NCC1CCCO1 (configuration not stated)	?	·	35.5µM*	-0.3%	-3.8%[9.22 µM]
O=C(NCCSCc1ccccc1)c1ccc(F)cc1	4.3%	-15.8%	1.0%	·	-5.2%
N#CCCN(CCC#N)C(=O)COc1ccc(Cl)cc1Cl	7.2%	0.0%	-5.7%	14.2%[10 µM]	10.5%
O=C(Nc1ccc(O)cc1C(=O)O)c1cccc(Br)c1	-1.9%	-17.5%	11.1%	-17.2%	-16.2%
N/C(CC(=O)Nc1cc(C(F)(F)F)ccc1Cl)=N\O	·	-3.5%	28.2µM*!	-3.3%[10 µM]	-13.4%[9.22 µM]
COc1ccc(C(=O)N2N=C3CC(C)(C)OCC3C2c2ccccc2)cc1 (configuration not stated)	-8.8%	-1.0%	?	21.9%[10 µM]	-9.6%
O=C(NCc1ccco1)C1CCCCC1	-12.1%[46 µM]	·	0.1%	16.0%[10 µM]	13.9%[9.22 µM]
O=C(Nc1ccc(Cl)cc1)[C@@H]1[C@@H]2C(=O)N(c3ccc(Cl)cc3)C(=O)[C@@H]2[C@H]2C=CC=NN21	-3.7%	-8.2%	?	1.4%	9.4%
COC(=O)CSc1ccc(S(=O)(=O)N2CCCCCC2)cc1[N+](=O)[O-]	·	·	10µM*	-10.0%	-0.9%
SMILES	LMNA splice mod	HPGD inh	ALDH1A1 block	HTT cytoprotect	HTT aggregate
Cc1ccc(S(=O)(=O)NC(CC(=O)NC2CCCC2)c2ccco2)cc1 (configuration not stated)	-5.1%	-6.9%	14.1µM*	6.3%[10 µM]	20.8%
COc1ccc(-c2nn(-c3ccccc3)cc2C(=O)Nc2nccs2)cc1	?	-18.1%	-4.1%	-39.8%	17.8µM*
Cc1c(Cc2ccccc2)sc(NC(=O)C(C)(C)C)c1C(N)=O	·	·	8.91µM*	-7.8%	?
Cc1cc(C(=O)CSc2nncs2)c(C)n1Cc1ccco1	·	·	?	-114.6%	-20.4%
CC1(C)CC(=O)C=C(NCCO)C1	-1.4%	-4.6%	-0.8%	-14.1%	16.0%[9.22 µM]
CCCCC[C@H](O)/C=C/C=C/C/C=C\CCCC(=O)O	·	-2.2%	9.2%	-24.8%	·
COc1ccc(-n2c(=O)cnc3cnc(N4CCN(C)CC4)nc32)cc1	-11.9%	·	19.9%	26.4%	·
O=C(COc1ccccc1[N+](=O)[O-])Nc1ccc(N2CCN(C(=O)c3cccs3)CC2)cc1	·	·	-6.3%	-24.6%	-12.4%
CCOc1ccccc1NC(=O)C1=C(C)NC(=S)NC1c1cccs1 (configuration not stated)	?	-13.5%	0.631µM*	·	-4.6%
CCCC(C)C(=O)OCC(=O)Nc1ccc(Br)cc1 (configuration not stated)	·	·	11.2µM*	-42.2%	10.7%
COc1ccc(OCC(=O)N/N=C(\C)CC(=O)Nc2ccc(OC)cc2[N+](=O)[O-])cc1	?	·	20µM*	-10.1%	-25.3%
CC(CC(=O)Nc1cc([N+](=O)[O-])ccc1Cl)c1ccccc1 (configuration not stated)	4.4%	-10.8%	-5.6%	-29.1%	-14.3%
CN(C)/C=C/c1onc(-c2c(Cl)cccc2Cl)c1C#N	-4.0%[9.22 µM]	·	12.6µM*	7.9%	-1.4%
COc1cccc(-c2cc(=O)c3cc(NC(=O)c4cccnc4)ccc3[nH]2)c1	·	-10.4%	7.7%	?	·
CCC(=O)N1c2ccccc2CC1C(=O)NCCCN1CCN(c2cccc(Cl)c2)CC1 (configuration not stated)	-11.9%[46 µM]	·	·	·	·
CCOC(=O)C1CCN(c2c(NCc3ccc(C(=O)NCCC(C)C)cc3)c(=O)c2=O)CC1	5.7%	3.55µM*	-11.6%	-5.1%	5.1%
COc1ccc(N2C(=O)CC(N3CCOCC3)C2=O)cc1 (configuration not stated)	0.3%	-8.7%	25.1µM*	-1.9%	-14.3%
O=C(N/N=C/c1cccc([N+](=O)[O-])c1O)c1cccs1	?	?	-8.7%	4.4%[10 µM]	15.8µM*
CCCCCc1ccc(C)cc1O	·	·	·	-4.4%	-6.2%
COc1ccc(C2=NN3C(=O)c4c(ccc(OC)c4OC)C3C2)cc1 (configuration not stated)	-4.6%	-20.4%	?	?	?
COc1ccc(/C(N)=N/OC(=O)c2ccco2)cc1	-2.9%[46 µM]	·	0.0%	-128.6%	24.6%
Fc1ccc(CNc2ncnc3c2c(-c2ccccc2)cn3-c2ccccc2)cc1	-22.3%[46 µM]	·	·	·	·
CC1=C(c2ccccc2)C(=S)NC(C)(C)C1	·	·	·	2.5%[10 µM]	-4.9%[9.22 µM]
CCn1nnnc1SCC(=O)Nc1ccc2c(c1)OCCO2	-11.3%	-10.5%	?	2.2%[10 µM]	-2.7%
O=C(COC(=O)c1cccc(S(=O)(=O)N2CCCC2)c1)NCc1ccccc1	10.7%[46 µM]	·	-6.2%	-44.0%	3.3%
COc1cccc(N2CC(NC(=O)c3ccc4c(c3)OCO4)CC2=O)c1 (configuration not stated)	4.1%[46 µM]	·	·	·	·
COc1ccc(OCC(=O)N/N=C/C=C/c2ccccc2)cc1	0.3%	-7.2%	5.8%	6.3%[10 µM]	-27.6%
